In PubChem BioAssay (NCI):
Compounds without any hit were thinned out: in the full panel of roughly 83,000, 20% have a hit.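 For each line, cells grew in 96-well plates with the test compound present at a single concentration for 48 hours.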 Calls of active or inactive are those of the source. How the source made its calls: active means growth percent below 10; inactive means the rest.

What was measured:
Assay in all cases: NCI-60 one-dose screen, 48 h (100 = growth as untreated, 0 = no growth, -100 = all killed)
Settings in all cases: 10 µM
[1] = test system: DU-145 prostate
[2] = test system: MDA-MB-231 breast
[3] = test system: RXF 393 renal
[4] = test system: SF-268 CNS
[5] = test system: SF-539 CNS
[6] = test system: UACC-257 melanoma
[7] = test system: M14 melanoma
[8] = test system: HCT-15 colon
[9] = test system: SNB-75 CNS
[10] = test system: SNB-19 CNS
[11] = test system: PC-3 prostate
[12] = test system: SK-MEL-5 melanoma
[13] = test system: UACC-62 melanoma
[14] = test system: LOX IMVI melanoma
[15] = test system: SK-MEL-28 melanoma
[16] = test system: SF-295 CNS
[17] = test system: HT29 colon
[18] = test system: MALME-3M melanoma
[19] = test system: U251 CNS

Measured: growth

Cc1cn(-c2cc(F)cc(NC(=O)c3ccc(C)c(Nc4nccc(-c5cccnc5)n4)c3)c2)cn1
inactive: [1] 65.4% | [4] 67.3% | [6] 23.1% | [7] 60.2% | [8] 74.9% | [11] 68.6% | [12] 87.8% | [13] 40.9% | [14] 17% | [15] 28.2%
active: [2] 6.14% | [3] -1.37% | [5] -39.8% | [9] -20.8% | [10] 6.01%

CCOc1ccccc1/C=N/N1CCCCCC1
inactive: [1] 111% | [2] 96.3% | [3] 99.9% | [4] 93.7% | [16] 83.8% | [5] 109% | [6] 115% | [7] 107% | [8] 100% | [17] 104% | [9] 77.2% | [10] 108% | [12] 94.4% | [13] 109% | [14] 90.3% | [15] 107%

C[N+]1(CCCCC[N+]2(C)CCCC2)CCCC1
inactive: [1] 93.2% | [18] 90% | [2] 89.5% | [3] 122% | [4] 97.1% | [16] 123% | [5] 93.7% | [6] 102% | [8] 103% | [17] 102% | [9] 110% | [10] 96.8% | [19] 108% | [11] 86.3% | [12] 103% | [13] 102% | [14] 105% | [15] 105%

COc1ccc2c(c1)CC=C1[C@@H]2CC[C@]2(C)C(=O)/C(=N/O)C[C@@H]12
inactive: [1] 96.6% | [2] 86.9% | [3] 64% | [4] 76.4% | [16] 74.9% | [5] 98.7% | [6] 118% | [7] 94.3% | [8] 75.8% | [17] 67.8% | [9] 58% | [10] 93.4% | [19] 96.4% | [12] 89.7% | [13] 97.7% | [14] 70.3% | [15] 112%

CC(=O)OC1CC2C(C)(C)CCC[C@]2(C)C2=C1C(O)=C(C(C)C)C(=O)C2=O (some centres not stated)
active: [1] -62.7% | [2] -17.8% | [3] -59.8% | [16] -53.1% | [5] -7.95% | [6] -12% | [7] -43% | [8] -23.1% | [9] -13.3% | [12] -99.7% | [13] -60.1% | [14] -43% | [15] -42.8%
inactive: [4] 15.7% | [17] 17.2% | [10] 21.6% | [19] 19.5%

Cc1c(C(N)=O)sc2c1c(=O)n(Cc1ccccc1)c1nnc(-c3ccc(Br)cc3)n21
active: [6] -0.619% | [7] -22.5% | [12] -38.2% | [13] 6.17% | [14] 5.15%
inactive: [1] 31.7% | [2] 18.8% | [3] 15.9% | [4] 29.4% | [16] 15.8% | [5] 13.1% | [8] 25.3% | [17] 28.6% | [10] 51.8% | [19] 11.5% | [11] 37.2% | [15] 46.2%

OC[C@H]1OC([S-])[C@H](O)[C@@H](O)[C@@H]1O.[Au+] (some centres not stated)
inactive: [1] 111% | [18] 137% | [2] 70% | [3] 93.2% | [4] 88.2% | [16] 113% | [5] 84.3% | [6] 90% | [7] 81.6% | [8] 87.8% | [9] 98.8% | [10] 101% | [19] 61.7% | [11] 77.8% | [12] 68.5% | [13] 63.3% | [14] 50.3% | [15] 68.9%

CC(=O)COc1ccc(Cl)cc1Cl
inactive: [1] 106% | [2] 105% | [3] 107% | [4] 109% | [16] 103% | [5] 114% | [6] 112% | [7] 110% | [8] 107% | [17] 105% | [10] 118% | [11] 102% | [12] 99.8% | [13] 96.7% | [14] 94.9% | [15] 113%

CC(=O)O[C@@]12CO[C@@H]1C[C@H](O)[C@@]1(C)C(=O)[C@H](O)C3=C(C)[C@@H](OC(=O)[C@H](O)[C@@H](NC(=O)OC(C)(C)C)c4ccccc4)C[C@@](O)([C@@H](OC(=O)c4ccccc4)C12)C3(C)C (some centres not stated)
inactive: [18] 76.5% | [2] 45.5% | [3] 23.7% | [4] 51.8% | [5] 23% | [6] 74% | [8] 16.5% | [10] 37.8% | [19] 24.2% | [11] 31.7% | [12] 28.6% | [13] 52.5% | [14] 44.6% | [15] 77.9%
active: [1] -10.4% | [16] -23% | [17] 6.02% | [9] -2.3%
